A selection: hits, their analogues and other compounds. The true share with any hit is near 10%.
Gal4-VP16 FLuc – VP16 counterscreen qHTS for inhibitors of ROR gamma transcriptional activity | Potency, µM (titrated, usually from 53.6 µM), most hits filed as inhibitors | AID 2546, 2010 | Drosophila S2 Gal4-VP16 UAS-luciferase, luminescence, 20 h | 3.5% of 310,000 active;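 further: Gal4-VP16 expression switched on by copper sulfate through the metallothionein promoter; nearly all actives have a fitted effect of over 50% in size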
ELG1 DNA repair – qHTS screen for small molecules that inhibit ELG1-dependent DNA repair in human embryonic kidney (HEK293T) cells expressing luciferase-tagged ELG1. 2.3% of 330,000 active. Potency, µM (series often up to 46.1 µM), actives largely listed as inhibitors. AID 504467, 2011. HEK293T ELG1-luciferase reporter, luminescence, 16 h; DNA damage induced by 5-fluorouridine; further: nearly all actives have a fitted effect of over 55% in size
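Luminescence from the luciferase reporter, measured 30 min after ONE-Glo reagent at room temperature, was the read-out. Beforehand, 2,000 cells per well were exposed for 16 hr at 37 °C to 5-fluorouridine together with compound or vehicle.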
MCF10A rerep – A quantitative high throughput screen for small molecules that induce DNA re-replication in MCF 10a normal breast cells; MCF 10A DNA re-replication, Hoechst nuclear intensity, 48 h; Potency, µM (doses to about 46.1 µM), actives largely listed as activators; 2.9% of 350,000 active; further: nearly all actives have a fitted effect of over 50% in size
RORgamma inh – qHTS for inhibitors of ROR gamma transcriptional activity; Drosophila S2 Gal4-RORgamma UAS-luciferase reporter, 20 h; Nuclear receptor ROR-gamma (Mus musculus), P51450; Potency, µM (series often up to 53.6 µM), most hits filed as inhibitors; AID 2551, 2010; 5.4% of 310,000 active; further: nearly all actives have a fitted effect of over 60% in size
Target sequence (P51450 whole entry, looked up, the tested form may be a part): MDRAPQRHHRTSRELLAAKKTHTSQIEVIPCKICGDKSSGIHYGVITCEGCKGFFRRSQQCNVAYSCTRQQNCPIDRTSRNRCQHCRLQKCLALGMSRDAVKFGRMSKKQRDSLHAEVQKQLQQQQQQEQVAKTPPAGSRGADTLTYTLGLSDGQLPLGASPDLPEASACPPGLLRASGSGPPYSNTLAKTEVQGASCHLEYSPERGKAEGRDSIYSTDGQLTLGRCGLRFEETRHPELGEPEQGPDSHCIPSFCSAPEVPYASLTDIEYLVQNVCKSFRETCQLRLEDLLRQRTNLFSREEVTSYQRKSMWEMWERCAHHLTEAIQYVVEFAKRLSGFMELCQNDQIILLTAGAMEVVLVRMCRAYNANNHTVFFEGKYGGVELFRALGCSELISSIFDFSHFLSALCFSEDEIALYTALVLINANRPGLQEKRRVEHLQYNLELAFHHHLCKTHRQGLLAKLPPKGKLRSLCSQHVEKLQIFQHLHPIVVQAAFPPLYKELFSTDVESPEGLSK
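Stably transfected Drosophila Schneider cells are the test system, with ROR gamma fused to Gal4 and luciferase under UAS control; luminescence is read after 20 hr of 700 uM copper sulfate induction at ambient temperature.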
SW480 rereplic – A quantitative high throughput screen for small molecules that induce DNA re-replication in SW480 colon adenocarcinoma cells | AID 624297, 2012 | 1.8% of 340,000 active | Potency, µM (series often up to 46.1 µM), actives largely listed as activators | SW480 DNA re-replication, Hoechst DNA content imaging, 48 h; further: nearly all actives have a fitted effect of over 55% in size
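SW480 cells exposed to compounds for 48 hr at 37 C, 5% CO2, then Hoechst-stained 40 min. Nuclear DNA content imaged by fluorescence scanning (405 nm excitation, 500-530 nm emission); re-replication scored as increased high-intensity nuclei.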
Hits are given with their value; - = inactive; ? = inconclusive; . = not tested or not shown; [ ] = remark or other dose. The call rests on the fitted dose curve; in most records, active means well fitted curve in the direction sought with a large enough effect; inconclusive means small, poorly fitted or top-dose-only effect, or another doubt; inactive means no such curve, though single readings can be large; an effect the other way counts as inactive or inconclusive.

SMILES	Gal4-VP16 FLuc	ELG1 DNA repair	MCF10A rerep	RORgamma inh	SW480 rereplic
CCn1ncc(C2=NOC(C(=O)Nc3ccc4c(c3)OCO4)C2)c1C (stereo unspecified)	16µM	?	-	-	-
CCn1c(Sc2ccc([N+](=O)[O-])cn2)nnc1-c1ccco1	?	-	6.5µM	10µM	-
O=C(CCCCCNC(=O)N1CCn2c1nc1ccccc12)NCCc1ccccc1	-	-	-	-	-
COc1ccc(NC(=O)C(=O)NCCC2CCCCN2S(=O)(=O)c2ccccc2)cc1 (stereo unspecified)	.	?	?	.	15µM
Cc1cc(C)c2c(=O)n(CC(=O)NC3CCCC3)sc2n1	?	-	21µM	?	-
CN(C)C(=O)c1ccc(-c2cc3onc(-c4ccccc4)c3c(=O)n2C)cc1	.	?	-	.	-
C[C@H](NC(=O)N1CCC(Cc2ccccc2)CC1)C(=O)O	-	-	-	-	-
COc1ccc(N=c2ssnc2Cl)cc1	?	-	-[9.22 µM]	?	-
Cc1nc(C)c(-c2csc(Nc3ccc(N)cc3)n2)s1	-	?	-	-	-
CCN(CC)c1ccc(/C=C2\C(=O)c3ccc(C(=O)O)cc3C2=O)cc1	10µM	?	-	11µM	-
CC(=O)Nc1c(C(N)=O)oc2ccc(Cl)cc12	-	-	-	-	-
CS(=O)(=O)Nc1cccc(-c2ccc3ncnc(NCc4cccnc4)c3c2)c1	-	.	.	?	.
CCCc1cc(C(=O)N/N=C/c2cccn2C)cs1	22.4µM	?	-	11.2µM	-
Cc1cc(-c2ccc(C(C)C)c(S(=O)(=O)N3CCN(c4ccccc4)CC3)c2)on1	-	?	?	-	6.51µM
O=C(N/N=C/c1ccc(-c2cccc(C(F)(F)F)c2)o1)c1ccccc1O	0.56µM	?	?	0.28µM	-
COc1cccc(C(=O)COc2ccc3c(C)cc(=O)oc3c2)c1	-	-	?	-	?
Cc1cccc(NC(=S)N/N=C/c2cccn2Cc2ccc(F)cc2)c1	2.24µM	?	8.2µM	0.199µM	-
O=C(OCn1ncc(Cl)c(Cl)c1=O)c1ccc(C(F)(F)F)cc1	7.1µM	?	6.5µM	?	6.5µM
Cc1cccc(N2CCN(C(=O)C3CCN(S(=O)(=O)c4c(C)noc4C)CC3)CC2C)c1 (stereo unspecified)	-	21µM	-	?	-
Nc1cc(=O)[nH]c(=S)n1-c1cccc(C(F)(F)F)c1	-	?	-	-	-
CCOc1ccc(-c2cn3ccccc3n2)cc1	?	?	-	6.3µM	-
CCc1nnc(NS(=O)(=O)c2ccc(NC(=O)CCC(=O)OC)cc2)s1	-	-	0.58µM	-	-
CN(C)C(=S)Nc1cccc(C(F)(F)F)c1	-	-	-	-	-
Cc1nc(-c2ccc(-n3nncc3-c3ccco3)cc2)cs1	-	-	-	?	-
Cc1cccc(C(=O)CC(=O)c2cc(Cl)ccc2O)c1	?	-	?	?	-
SMILES	Gal4-VP16 FLuc	ELG1 DNA repair	MCF10A rerep	RORgamma inh	SW480 rereplic
C/C(=N\NC(=O)c1ccoc1C)c1ccc(Br)s1	11.2µM	?	-	6.31µM	-
CC1C2=C(CC(C)(C)CC2=O)NC2=C1C(=O)CC(C)(C)C2	-	-	5.8µM	-	-
Cc1nn(C)c(C)c1NC(=O)Nc1ccc(Cl)c(Cl)c1	-	-	-	-	-
CCCc1cc(Nc2ccccc2OCC)n2ncnc2n1	?	-	-	11µM	-
O/N=C/c1ccc(OCc2ccccc2)c(Br)c1	-	?	26µM	-	?
O=[N+]([O-])c1ccc(NN=Cc2ccccc2O)nc1	.	.	?	.	2.6µM
CC(=O)N(Cc1ccco1)Cc1cc2cccc(C)c2n2nnnc12	-	-	.	-	.
CC(C)(C)c1ccc(C(=O)NC2CCN(Cc3ccccc3)CC2)cc1	-	-	-	-	16µM
Cc1cc(C(=O)Cn2cnc3ccc(Cl)cc3c2=O)c(C)n1C1CC1	.	.	-	.	-
C=CCNC(=S)N/N=C/c1ccc(-c2cccc([N+](=O)[O-])c2)o1	2.5µM	-	-	0.5µM	-
O=[N+]([O-])c1ccc(-c2cnc3ccccc3n2)cc1	-	?	-	-	-
Cc1cc(O)c(C(C)C)cc1N=Cc1ccc([N+](=O)[O-])cc1	.	.	18µM	.	18µM
CCCC(=O)NC(c1ccccc1OC)c1ccc2cccnc2c1O (stereo unspecified)	2.24µM	4.11µM	-	5.01µM	?
CCN1C(=O)C(=O)N(CC(=O)N2CCC(C)Sc3ccccc32)C1=O (stereo unspecified)	.	-	-	.	-
CCC1(c2ccc(F)cc2)NC(=O)N(CC(=O)Nc2cc(S(=O)(=O)N(C)C)ccc2Cl)C1=O (stereo unspecified)	-	?	-	-	-
CCC(=O)Nc1cccc(C(=O)/C=C/c2cccs2)c1	?	-	-	?	?
O=C(CSc1nnnn1Cc1ccccc1)NC1CCCCC1	-	-	-	-	-
O=C(CCSc1nnc2ccc3ccccc3n12)Nc1ccc(F)cc1	-	-	?	-	-
CCCCCn1c(=O)c(-c2nc3ccccc3[nH]2)c(O)c2ccccc21	7.9µM	7.3µM	?	1.6µM	18µM
c1ccc(CSc2ccc3nnc(-c4cccnc4)n3n2)cc1	-	-	-	-	-
COCCCNC(=S)N1CCN(c2nc(-c3ccccc3)cs2)CC1	?	?	15µM	-	-
COc1cc2[nH]c(=S)nc(NCC3CCCO3)c2cc1OC (stereo unspecified)	-	-	-	-	-
Cc1cccc(OCCn2c(S(=O)(=O)O)nc3ccccc32)c1	-	-	-	-	-
O=C(CSc1nc(-c2ccccc2)c(-c2ccccc2)[nH]1)N1CCN(S(=O)(=O)c2ccccc2)CC1	-	16.4µM	-	-	-
CCCCCN(C(=O)NC(=O)Nc1nncs1)S(C)(=O)=O	-	-	-	11µM	-
SMILES	Gal4-VP16 FLuc	ELG1 DNA repair	MCF10A rerep	RORgamma inh	SW480 rereplic
CC(NC(=O)Nc1ccc(Cl)cc1)c1ccccc1 (stereo unspecified)	-	-	-	-	-
C[C@@H](C(=O)Nc1ccc2ccccc2c1)[C@@H]1C[C@@]1(C)[C@@H](NC(=O)c1ccncc1Cl)c1ccccc1	-	.	.	-	.
O=C(NCc1cccnc1)/C(=C/c1ccc(-c2cccc(C(F)(F)F)c2)o1)NC(=O)c1ccccc1	-	?	?	?	-
COc1ccc(C/C(N)=N/OC(=O)c2ccc(Cl)cc2)cc1	-	-	-	-	-
C=CCn1c(N)cc(=O)nc1SCC(=O)NC(C)c1ccccc1 (stereo unspecified)	17.8µM	-	-	-	-
Cc1nc(-c2ccccc2)nc2[nH]c(C(C)C)cc(=O)c12	-	-	9.2µM	-	-
CC1CC=C(c2ccccc2)C(=S)N1 (stereo unspecified)	3.2µM	?	?	1µM	-
COc1ccc(-c2cc(C(F)(F)F)nc(S(=O)(=O)CCCC(=O)Nc3cc(C)on3)n2)cc1OC	?	?	3.66µM	3.55µM	?

From PubChem
